Results taken from PubChem BioAssay AID2685 (National Center for Advancing Translational Sciences (NCATS), 2010).
About 2,100 (0.66%) of roughly 320,000 compounds were called active. Inconclusive results (about 53%) are left out. Calls follow the shape of the dose curve; as a rule, active = well fitted inhibition curve with a large enough effect in the signal ratio, with a control signal flat (not every such curve was filed as active); inconclusive = small, poorly fitted or top-dose-only effect, or effect the other way, or a change in a side signal; inactive = flat fitted curve, though single readings scatter; the % refers to the signal ratio. What follows is part of a selection rich in actives, with near analogues and random picks from the rest.

assay: qHTS Assay for Lipid Storage Modulators in Drosophila S3 Cells; conditions: BODIPY lipid droplet fluorescence, 18-24 h, cells fed with added oleic acid; cell number change: measured here: cell count max response; series mostly up to 46.1 µM; lipid storage change, negative = inhibition: at the top concentration;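 as to cell number change: cells counted by Cell Tracker Red CMTPX staining in the red channel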; as to lipid storage change, negative = inhibition: % is scaled to controls: 0 for no effect and ±100 for the full control effect
Method in brief: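 Drosophila S3 cells got compounds at several concentrations plus oleic acid (400 uM solution). Laser-scanning cytometry with 488 nm excitation read lipid droplets at 500-530 nm and cells at 575-640 nm. Percent activity was relative to 20 uM Triacsin C.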
Potency is read from the fitted curve at half-maximal effect.

Structure (SMILES) | lipid storage change, negative = inhibition | cell number change | Potency | outcome
Cc1nc(NCC2CCCO2)c2nnn(Cc3c(F)cccc3Cl)c2n1 (stereo not given) | 5.75% (inactive) | -5.53% |  | 
O=C(NC(Cc1ccccc1)C(=O)O)c1ccccc1 (stereo not given) | -0.615% (inactive) | -3.84% |  | 
COCCCn1c(=O)c2sccc2n2c(CCCC(=O)NCc3ccccc3)nnc12 |  | 12.6% |  | inactive
Cc1nc(N/N=C/c2ccccn2)sc1C | -3.98% (inactive) | -10.6% |  | 
OCC[n+]1ccc(/C=C/c2c[nH]c3ccccc23)cc1 |  | -1.83% |  | inactive
CC(=O)N1N=C(c2ccccc2)OC12CCCC2 | 1.79% (inactive) | 3.13% |  | 
CCC(C)[C@H](NC(=O)NCc1ccc(Cl)cc1)C(=O)O (stereo not given in full) | 0.0506% (inactive) | 4.5% |  | 
CCN1CCc2c(sc(NC(=S)NC(=O)c3ccc(Cl)cc3)c2C(N)=O)C1 | -5.13% (inactive) | 6.82% |  | 
Cc1cc(C)c2nc(N(CCCN(C)C)C(=O)C3=COCCO3)sc2c1 | -22.2% (inactive) | -20% |  | 
CC(C)(C)c1csc(Sc2ncccc2[N+](=O)[O-])n1 | -5.1% (inactive) | -11.2% |  | 
COc1ccc(-n2c(O)c(/C=N/NS(=O)(=O)c3ccc(C)cc3)c3ccccc3c2=O)cc1OC |  | -21% | 8.2 µM (active) | 
O=C(CSc1nnc([C@@H]2CCCN2)o1)c1ccc(Cl)cc1 | 14.1% (inactive) | 3.48% |  | 
Cc1ccc(C2NC(c3ccc(C)cc3)C([N+](=O)[O-])C(C)(C)C2[N+](=O)[O-])cc1 (stereo not given) | 8.05% (inactive) | -8.86% |  | 
CC(=O)COc1ccc2c(-c3ccccc3)cc(=O)oc2c1C | 10.7% (inactive) | -1.68% |  | 
O=C(N=Nc1c(O)[nH]c2ccccc12)c1cccs1 | -1.98% (inactive) | -7.18% |  | 
CN(C)C(CNC(=O)c1ccc(S(=O)(=O)Nc2ccccc2)cc1)c1ccco1 (stereo not given) | 13% (inactive) | 14.1% |  | 
COc1ccc(CNC(=O)C2=CC(c3ccc(OC)cc3)=NS(=O)(=O)N2C)cc1 | -22.8% (inactive) | -7.78% |  | 
Cc1ccnc(NC(=O)c2ccc(N3C(=O)CCC3=O)cc2)c1 | -7.96% (inactive) | -2.76% |  | 
O=C(CSc1nc2ccccc2[nH]1)NCC1CCCO1 (stereo not given) | -1.44% (inactive) | 1.54% |  | 
Oc1ccc(Br)cc1/C=N/N1CCN(Cc2cccc3ccccc23)CC1 | 1.32% (inactive) | 17% |  | 
C/C(=N\NC(=O)c1nn(C)c(C)c1Br)c1ccc(NC(=O)C2CCCC2)cc1 |  | -25.5% |  | inactive
COC(=O)C1=C(C)N=C2SC(C#N)=C(N)N2C1c1ccc(OC)cc1 (stereo not given) |  | -10.8% | 11.6 µM (active) | 
CCOc1nc(SC(C(C)=O)C(=O)Nc2ccccc2)nc(N(C)C)n1 (stereo not given) | 3.93% (inactive) | -9.19% |  | 
Cc1cc(C)cc(N(CC(=O)O)S(=O)(=O)c2c(C)noc2C)c1 |  | 2.34% | 23.1 µM (active) | 

Structure (SMILES) | lipid storage change, negative = inhibition | cell number change | Potency | outcome
Cc1ccc(CSCc2ccc(C(=O)NCCCN3CCOCC3)o2)cc1 |  |  |  | inactive
Clc1cccc(NCc2nnc(SCc3ccccc3)o2)c1 | 9.23% (inactive) | -10.7% |  | 
O=C(c1ccc(NS(=O)(=O)c2cccc([N+](=O)[O-])c2)cc1)N1CCCCCC1 | 18.1% (inactive) | -11.1% |  | 
Cn1c(=O)c2sccc2n2c(CCCC(=O)NCc3ccc4c(c3)OCO4)nnc12 | 3.09% (inactive) | -24.9% |  | 
Cc1ccc(CN2CCN(/N=C/c3sccc3C)CC2)c(C)c1 | 20.6% (inactive) | -17.1% |  | 
Cc1ccc2c(c1)S/C(=C/c1ccc[n+](CCO)c1)N2C |  | 5.41% |  | inactive
O=C(Cc1cccc2ccccc12)Nc1ccc(N2CCOCC2)cc1 | -10.4% (inactive) | -1.09% |  | 
CCCCCCSc1ccc(-c2nc3ccc(C)cn3c2NC2CCCCC2)cc1 |  |  | 11.6 µM (active) | 
O=C(NCc1csc2ccc(Cl)cc12)Nc1ccccc1 | -4.18% (inactive) | -21.1% |  | 
O=C(CCNC(=O)c1ccccc1Cl)Nc1nc2ccccc2s1 | 6.98% (inactive) | 9.97% |  | 
COc1nn(-c2ccccc2)c(=O)c(Cl)c1Cl |  | -20% | 11.6 µM (active) | 
CN(CCOc1ccc(F)cc1)Cc1ccccc1 | 11.2% (inactive) | 11.7% |  | 
COC(=O)c1c(NC(=O)c2ccco2)sc(C(=O)N2CCCC2)c1C | 19.5% (inactive) | -26.3% |  | 
COc1cccc(C2CC(C(F)(F)F)n3ncc(C(=O)O)c3N2)c1 (stereo not given) | 7.32% (inactive) | -3.05% |  | 
CC(C(=O)Nc1ccc(F)c(F)c1F)N(C)Cc1cccs1 (stereo not given) | -15.3% (inactive) | 25.5% |  | 
CCCCC[C@]12Cc3cc(OC)c(OC)cc3C(O1)c1c(cc(C)n(-c3ccccc3)c1=O)O2 | -5.41% [at 9.22 µM] (inactive) | -8.82% |  | 
COc1ccc(NC(=O)c2ccc(NCCCN3CCOCC3)c([N+](=O)[O-])c2)cc1 | 9.93% (inactive) | 0.55% |  | 
O=C(CS(=O)(=O)c1ccccc1)N1CCCCCC1 |  |  | 14.6 µM (active) | 
Cc1cc(C(=O)Nc2ccccc2C(=O)O)ccc1NC(=O)COc1cccc([N+](=O)[O-])c1 | 12.2% (inactive) | 6.05% |  | 
Cn1cc(/C=C/C(=O)N2CCCC(C(=O)c3cccc4ccccc34)C2)cn1 (stereo not given) | -4.39% (inactive) | 8.66% |  | 
COc1ccccc1N(/N=C1\Sc2ccccc2C1=O)C(C)=O |  | 3.61% | 16.4 µM (active) | 
CSC1=NCCN1C(=O)c1c(F)cccc1F | 3% (inactive) | 10.5% |  | 
CCc1ccccc1NC(=S)N(CCN1CCCCC1)Cc1ccco1 | -1.49% (inactive) | 5.79% |  | 
CC1=NN(C(N)=S)C(=O)C1N=Nc1ccccc1C (stereo not given) | 2.34% (inactive) | 2.36% |  | 

Structure (SMILES) | lipid storage change, negative = inhibition | cell number change | Potency | outcome
CCOC(=O)c1c(C)[nH]c(C(=O)COC(=O)c2oc3ccc(OC)cc3c2C)c1C |  | -6.84% |  | inactive
Cc1nc2nc(SCc3ccccc3)[nH]n2c(=O)c1CCC(C)C | -19.4% (inactive) | 19.7% |  | 
CN(C)S(=O)(=O)c1cc(NC(=O)c2ccc(-n3ccnc3)c([N+](=O)[O-])c2)ccc1Cl |  | 5.46% | 20.6 µM (active) | 
COc1ccc(C(C)=O)cc1CN1C(=O)NC2(CCCCCCC2)C1=O | 2.83% (inactive) | 6.34% |  | 
CNC(=O)c1ccc(NC(=O)CC23CC4CC(CC(C4)C2)C3)cc1 |  | 12.8% |  | inactive
Cc1ccc2c(CN3CCN(Cc4ccccc4)CC3)cc(=O)oc2c1 |  | 22.5% |  | inactive
CCCNc1c(F)c(F)c2c(C)c3ccccc3nc2c1F |  | 13.7% | 14.6 µM (active) | 
COc1cc(CO)c(Br)cc1OCC(=O)Nc1ccccc1C |  | -15.6% |  | inactive
CCOC(=O)c1cnc2c(OC)cccc2c1Oc1ccccc1 | -5.84% (inactive) | 0.518% |  | 
O=C(CCc1nnc(COc2ccccc2)o1)NCc1ccccc1 | 1.25% (inactive) | -8.23% |  | 
c1ccc(N2CC[N+]3(CCCC3)CC2)nc1 | 3.09% (inactive) | 0.943% |  | 
Cc1cc(NS(=O)(=O)c2ccc(NC(=O)CCCC(=O)O)cc2)nc(C)n1 | -13.2% (inactive) | -5.64% |  | 
Cc1cc(C)cc(OCCCCn2cncn2)c1 | 15.5% (inactive) | 7.77% |  | 
CCC(C)c1ccccc1OCC(=O)NN1C(=O)c2ccccc2C1=O (stereo not given) | 25.3% (inactive) | -0.73% |  | 
CCOC(=O)C1CCN(C(=O)CCc2c(C)nc3c(-c4ccc(F)cc4)c(C)nn3c2C)CC1 | 6.7% (inactive) | 9.15% |  | 
COc1ccc(OC)c(CNC(=O)C2CCCN(c3ncnc4c3nc3n4CCCCC3)C2)c1 (stereo not given) |  | -11.8% | 2.31 µM (active) | 
CC1=Nc2ccccc2/C1=C\c1nc(-c2ccc(F)cc2)oc1O |  | -8.49% | 4.11 µM (active) | 
CN(C(=O)CSc1nnc(-c2ccc(C(C)(C)C)cc2)n1C)C1CCS(=O)(=O)C1 (stereo not given) |  | 3.86% | 10.3 µM (active) | 
CCOC(=O)Cc1csc(NC(=O)c2ccc(F)cc2)n1 | 0.5% (inactive) | 5.42% |  | 
O=C(CN1CCC(NC(=O)c2ccccc2F)CC1)NCc1ccc(F)cc1 |  | -14.5% | 20.6 µM (active) | 
Nc1cnc(Br)cc1Br | 0.0052% (inactive) | -3.4% |  | 
Cn1cnc2cc(OC(=O)c3ccccc3)ccc21 |  | 19.2% |  | inactive
C/C(=C\c1ccco1)C1Nc2cccc3cccc(c23)N1 |  | -14.8% | 18.4 µM (active) | 
CCOc1ccc(S(=O)(=O)NC2CCCCCC2)cc1 | 6.04% (inactive) | 1.37% |  | 

Structure (SMILES) | lipid storage change, negative = inhibition | cell number change | Potency | outcome
C=CCSc1nsc(NC(=O)Nc2ccc(F)cc2)n1 |  | -16.2% | 5.17 µM (active) | 
COc1cc(/C=C/C(=O)c2ccc(NS(=O)(=O)c3ccc(C)cc3)cc2)cc(OC)c1O | -10.6% (inactive) | -14.2% |  | 
Cc1ccc(C(C)C)c(OCC(=O)Nc2ccc3c(c2)nc(CCN2CCCCC2)n3C)c1 |  |  |  | inactive
O=C(NS(=O)(=O)Oc1cccc(Cl)c1Cl)OC[C@@H]1CCCN2CCCCC12 (stereo not given in full) | -4.86% (inactive) | -10.2% |  | 
CN1C(=O)/C(=C/c2cc(C(C)(C)C)c(O)c(C(C)(C)C)c2)NC1=S | 9.04% (inactive) |  |  | 
CC1(C)CC(=O)CC(C)(C)N1OC(=O)c1ccccn1 |  |  | 32.6 µM (active) | 
CCCN(CCC)C(=O)Cn1c(=O)n(CCCC(=O)NCc2ccco2)c(=O)c2sccc21 | -0.536% (inactive) | 2.76% |  | 
CCCOc1cccc(C2/C(=C(/O)c3ccncc3)C(=O)C(=O)N2CCCN(C)C)c1 (stereo not given) |  | -3.79% |  | inactive
CNc1oc(C)nc1S(=O)(=O)c1ccc(C)cc1 | -9.91% (inactive) | -20.3% |  | 
CC12C(=O)N(NC(=O)c3ccncc3)C(=O)C1C1C=CC2C1 (stereo not given) | 9.21% (inactive) | 6.42% |  | 
O=C(Nc1nc2c(F)cc(F)cc2s1)c1ccc([N+](=O)[O-])o1 |  | -16.4% | 5.8 µM (active) | 
CC(=O)NN1C(=O)c2ccccc2NC1c1cccc([N+](=O)[O-])c1 (stereo not given) | 0.744% (inactive) | -1.27% |  | 
CCC(C)(C)n1nnnc1C(c1cc2cc(C)cc(C)c2[nH]c1=O)N1CCCC1 (stereo not given) | 8.01% (inactive) | 6.4% |  | 
CN1c2ccccc2C(O)=C(C(=O)Nc2ccccc2)S1(=O)=O | 15.4% (inactive) |  |  | 
C=CCn1c(=S)[nH]c2scc(-c3ccco3)c2c1=O | 1.25% (inactive) | 8.4% |  | 
CCc1cccc(NC(=O)c2ccc3c(=O)n4c(nc3c2)CCCCC4)c1 |  | -2.31% |  | inactive
O=C(NCCN1CCOCC1)c1ccc(CS(=O)c2ccccc2Cl)o1 (stereo not given) |  | -8.85% | 4.11 µM (active) | 
COC(=O)c1cc(OC)c(OC)cc1NC(=S)N1CCN(c2ccccn2)CC1 | 5.07% (inactive) | -13.1% |  | 
O=C(NC1CCCC1)C1CCC(=O)N1C1CCCCC1 (stereo not given) | -0.542% (inactive) | 1.84% |  | 
CC1CC(Nc2ccccc2)=CC(=O)O1 (stereo not given) |  |  |  | inactive
Cc1ccccc1OCCC(=O)OCC(=O)Nc1ccc(C(N)=O)cc1 | 3.07% (inactive) | 0.749% |  | 
COc1ccc(CNC(=O)C/C(C)=N/NC(=O)C23CC4CC(CC(C4)C2)C3)cc1 | 3.76% (inactive) | 9.74% |  | 
